Screening results: PubChem, Broad Institute
CD40 NFkB inh – CD40 pathway inhibition in BL2 cells; inhibition, % at 10 µM; 83,000 compounds, 0.94% hits; AID 1053188; BL2 NF-kB luciferase reporter, CD40L-induced, 4 h;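 active = mean inhibition of at least 50% with a set share of replicates also reaching that level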;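 also: 0% = neutral control wells and 100% = IKK inhibitor VII at 50 µM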
The depositor's hits bear a star; ! = not confirmed by another sample; [ ] = remark or other dose. The entries come from a sample that favours hits as a whole.

SMILES	CD40 NFkB inh
O=C1C=C(c2c(O)ccc3ccccc23)c2ccccc2C1=O	73*
Nc1ccc(Sc2nnnn2-c2ccccc2)c(Cl)c1	4
Cn1ccc(=O)c2cc([N+](=O)[O-])ccc21	1
Fc1ccccc1/C=C1\CCCC2=C1Nc1nnnn1C2c1ccccc1F (stereo unspecified)	75*
CN(Cc1cccnc1)C(=O)c1ccc(Cl)c(NS(=O)(=O)c2ccc(F)cc2)c1	14
CC(NC(=O)C(=O)NN=C1CCCC1)c1ccccc1 (stereo unspecified)	-5
COCCNC(=O)C1CCCN(Cc2ccc(C(C)C)cc2)CC1 (stereo unspecified)	7
O=C(NCc1ccc(F)cc1)[C@@H]1[C@@H](CO)[C@@H]2Cn3c(ccc(-c4cccnc4)c3=O)[C@H]1N2	3[25 µM]
O=C1NC2c3c(Cl)sc(Cl)c3C(=O)C2O1 (stereo unspecified)	56*
CSCCC(NC(=O)OC(C)(C)C)C(=O)Oc1ccc2c(=O)c(-c3ccc4c(c3)OCCO4)coc2c1 (stereo unspecified)	-3
COc1ccccc1CN1[C@@H](CO)[C@@H]2c3ccccc3N(C(=O)c3ccc(F)cc3)C[C@@H]21	-7[25 µM]
Oc1ccc(CN2CCC(Cc3ccccc3)CC2)c2cccnc12	25
Cc1nc2c(=O)n(C)c(=O)n(C)c2nc1Cl	105*
C[C@H]1CN([C@@H](C)CO)C(=O)c2ccccc2-c2ccccc2CO[C@@H]1CN(C)Cc1ccc(C(F)(F)F)cc1	4
CN(C[C@@H]1[C@@H](c2ccccc2)[C@H](CO)N1C(=O)C1CC1)C(=O)c1ccccn1	-7[25 µM]
C[C@@H]1CN([C@H](C)CO)C(=O)c2cccc(NS(=O)(=O)c3ccc(Cl)cc3)c2O[C@H]1CN(C)Cc1ccc(C(=O)Nc2ccccc2N)cc1	-37[25 µM]
O=C(NCCS(=O)(=O)NCCc1ccccc1)c1ccccc1	-4
COc1ccc(CN(CCC(c2ccccc2)C2CCOC(C)(C)C2)C(C)=O)cc1 (stereo unspecified)	-5
CO[C@@H](CN(C)S(=O)(=O)c1ccc(C)cc1)[C@@H](C)CN(C(=O)Nc1ccccc1F)[C@@H](C)CO	-14[25 µM]
C[C@@H]1CCCCO[C@H](CN(C)C(=O)Nc2ccccc2)[C@H](C)CN([C@@H](C)CO)C(=O)c2cc(NC(=O)Nc3ccc4c(c3)OCO4)ccc2O1	-11
COc1ccc(C(=O)/C=C/Sc2nc3ccccc3o2)cc1	75*
Cc1ccc(S(=O)(=O)NCC[C@@H]2CC[C@H](NC(=O)c3cccnc3)[C@@H](CO)O2)cc1	-2[25 µM]
O=S(=O)(CCSc1ccccn1)c1nc2ccccc2s1	59*
Cc1noc(C)c1NC(=O)Nc1ccc2c(c1)C(=O)N(C)[C@H]1CC[C@H](CC(=O)Nc3ccc4c(c3)CCCC4)O[C@@H]1CO2	38[25 µM]
COCC(=O)N1[C@H](C#N)[C@H](c2ccc(C#Cc3ccccc3F)cc2)[C@@H]1CO	-40[25 µM]
SMILES	CD40 NFkB inh
CC1CCC(NC(=O)COC(=O)CSc2ccc(C(N)=O)cc2[N+](=O)[O-])CC1 (stereo unspecified)	6
O=C(Nc1cccc(-c2cn3ccccc3n2)c1)c1cnccn1	-25
Nc1nc(N)c2cc(CNc3ccc(Cl)c(Cl)c3)ccc2n1	92*
CC(C)(O)C#Cc1ccc([C@@H]2[C@@H](CO)N3CCCCN(S(C)(=O)=O)C[C@@H]23)cc1	-7[25 µM]
CC(=O)c1cnc(-c2ccccc2Cl)s1	1
CCCC#Cc1ccc([C@@H]2[C@H](C#N)N(C(=O)CN3CCOCC3)[C@H]2CO)cc1	-9[25 µM]
OC[C@@H]1CN(Cc2ccncc2)C[C@H](n2cnc3c(NCc4ccncc4)ncnc32)O1	1
C[C@H](CO)N1C[C@H](C)[C@H](CN(C)C(=O)c2cc(Cl)cc(Cl)c2)OCc2ccccc2-c2c(n(C)c3ccccc23)C1=O	42[25 µM]
CCOC(=O)Cn1cnc2c(sc3nc(C)cc(C)c32)c1=O	-75
N#C[C@@H]1[C@H](c2ccc(C#CC3CCCCC3)cc2)[C@@H](CO)N1C(=O)Nc1ccc(F)cc1	77*[25 µM]
C[C@H](CO)N1C[C@H](C)[C@@H](CN(C)Cc2ccncc2)Oc2ccc(NS(=O)(=O)c3ccc(F)cc3)cc2CC1=O	0[25 µM]
N#C[C@@H]1[C@H](c2ccc(C#Cc3ccc(F)cc3)cc2)[C@@H](CO)N1C(=O)C1CCCC1	87*
CCCNC(=O)[C@H]1[C@H](CO)[C@H]2Cn3c(cccc3=O)[C@@H]1N2C(=O)Nc1cc(F)ccc1F	1[25 µM]
O=C(Nc1nc2ccccc2s1)c1cnccn1	28
COc1ccc(C(=O)COC(=O)c2cccs2)cc1	81*
CC(OC(=O)c1ccccn1)C(=O)Nc1ccc2c(c1)OCCO2 (stereo unspecified)	-1
N#C[C@@H]1[C@@H](c2ccc(C#Cc3ccccc3F)cc2)[C@H](CO)N1C(=O)c1cccnc1	-24[25 µM]
Cc1ccccc1C(=O)N1CCC(C(=O)Nc2nc3ccc(F)cc3s2)CC1	56*
CCOC(=O)c1cc2c(ccn2C)n1CC(=O)N(C)C	2
CCCNC(=O)N1CC2(CCN(Cc3nccs3)CC2)c2c([nH]c3cc(OC)ccc23)[C@@H]1CO	-9[25 µM]
O=C1N=C(N2CCOCC2)S/C1=C/c1ccc(-c2ccc(F)cc2)o1	-14
C[C@H]1CN([C@@H](C)CO)C(=O)c2cc(C#CC3(O)CCCC3)cnc2O[C@@H]1CN(C)S(=O)(=O)c1ccccc1	-8[25 µM]
COc1cc2c(cc1OC)CN(C(=O)c1ccc(-c3ccccc3)cc1)CC2	18
CC(=O)c1cccc(NC(=O)/C=C/c2ccc(S(=O)(=O)N3CCOCC3)cc2)c1	8
Cc1ccc(OCCCCn2cnc3ccccc32)cc1	1
SMILES	CD40 NFkB inh
CCOC(=O)C1=C(COC(=O)c2ccccc2OC)NC(=O)NC1C (stereo unspecified)	-5
O=C(NCC1CC1)[C@H]1[C@H](CO)[C@H]2Cn3c(cccc3=O)[C@H]2N1CCC(F)(F)F	11[25 µM]
CN(C)/C=N/c1ncc(C(=O)c2ccc3ccccc3c2)s1	-45
O=C(c1ccc(F)cc1)N1C[C@@H]2N[C@H](C1)C2c1ccc(/C=C/c2ccccc2)cc1 (stereo partly specified)	50*![25 µM]
CN(C)S(=O)(=O)c1cccc(-c2cn3ccccc3n2)c1	-28
CC1Cc2ccccc2N1C(=O)c1ccc2nccnc2c1 (stereo unspecified)	10
COc1ccc(NC(=O)N(C)C[C@H]2OCc3ccccc3-c3c(n(C)c4ccccc34)C(=O)N([C@@H](C)CO)C[C@@H]2C)c(OC)c1	2[25 µM]
O=S(=O)(c1ccccc1)N1CCCCC1CCc1ccccc1 (stereo unspecified)	11
COCC(=O)N1C[C@@H]2[C@H](c3ccccc31)[C@H](CO)N2C(=O)C1CC1	0
COc1cc(OC)cc(C(=O)NNC(=O)CCNC(=O)c2ccc(Br)cc2)c1	14
O=C(CCS(=O)(=O)c1ccccc1)N(CCCN1CCOCC1)c1nc2ccccc2s1	96*
C[C@@H](C(=O)N(C)C[C@H]1OCc2ccccc2-c2ccccc2C(=O)N([C@@H](C)CO)C[C@@H]1C)c1ccccc1	0
Cc1ccccc1S(=O)(=O)/N=C(/Nc1nc2ccccc2s1)c1ccccc1	-78
Cc1ccc(S(=O)(=O)N2CCC(N3CCC(C)CC3)CC2)cc1	6
CN(C)CC(=O)Nc1ccc2c(c1)[C@H]1C[C@H](CC(=O)N3CCCCC3)O[C@H](CO)[C@H]1O2	-3[25 µM]
Cc1nn(-c2ccccc2)c2sc(C(=O)NC3CCCc4ccccc43)cc12 (stereo unspecified)	14
Cc1cccc(C(=O)NN2S(=O)(=O)c3ccccc3S2(=O)=O)c1	3
COCC(=O)N1C[C@@H]2[C@H](c3ccccc31)[C@@H](CO)N2Cc1cc(F)ccc1F	1[25 µM]
